Measured values from PMC8384837, “Expanding the binding specificity for RNA recognition by a PUF domain”.
Positions count from the first letter of the chain named.

Columns and labels:
Experiment in all cases: yeast three-hybrid, YBZ-1, SC-Leu-His + 0.5 mM 3-AT, 4 days
Details in all cases: tags: N-Gal4 AD-HA kept; label: inside an RPR1-promoter hybrid RNA with tandem MS2 sites; ssRNA
PUM1 PUF domain R7-RHP = PUM1 PUF domain R7-RHP (Homo sapiens, UniProt Q14671 828-1176, S1079R;N1080H;E1083P)
How it was run: (§1)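 Pumilio-1 PUF domain libraries, randomized at the three base-contacting residues of each repeat, were co-expressed with matching RNA elements from a centromeric plasmid in strain YBZ-1, which carries a LexA–MS2 coat fusion and a HIS3 reporter. Transformants grew for four days on SC-Leu (input) or on SC-Leu-His + 0.5 mM 3-AT (selection), and the repeat regions were PCR-amplified and Illumina-sequenced. The interaction score is the log change in variant frequency from input to selection. That logarithm is base 2, with a pseudocount of 1 where a variant was absent.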

PUM1 PUF domain R7-EPS = PUM1 PUF domain R7-EPS (Homo sapiens, UniProt Q14671 828-1176, S1079E;N1080P;E1083S)
How it was run: as §1

PUM1 PUF domain R2-LWE = PUM1 PUF domain R2-LWE (Homo sapiens, UniProt Q14671 828-1176, N899L;Y900W;Q903E)
How it was run: as §1

PUM1 PUF domain R3-SRV = PUM1 PUF domain R3-SRV (Homo sapiens, UniProt Q14671 828-1176, C935S;Q939V)
How it was run: as §1

PUM1 PUF domain R3-GND = PUM1 PUF domain R3-GND (Homo sapiens, UniProt Q14671 828-1176, C935G;R936N;Q939D)
How it was run: as §1

PUM1 PUF domain R5-FRI = PUM1 PUF domain R5-FRI (Homo sapiens, UniProt Q14671 828-1176, C1007F;Q1011I)
How it was run: as §1

PUM1 PUF domain R5-RQP = PUM1 PUF domain R5-RQP (Homo sapiens, UniProt Q14671 828-1176, C1007R;R1008Q;Q1011P)
How it was run: as §1

PUM1 PUF domain R5-KSS = PUM1 PUF domain R5-KSS (Homo sapiens, UniProt Q14671 828-1176, C1007K;R1008S;Q1011S)
How it was run: as §1

PUM1 PUF domain R1-KVV = PUM1 PUF domain R1-KVV (Homo sapiens, UniProt Q14671 828-1176, S863K;R864V;Q867V)
Chain of PUM1 PUF domain R1-KVV (Q14671 828-1176 S863K/R864V/Q867V): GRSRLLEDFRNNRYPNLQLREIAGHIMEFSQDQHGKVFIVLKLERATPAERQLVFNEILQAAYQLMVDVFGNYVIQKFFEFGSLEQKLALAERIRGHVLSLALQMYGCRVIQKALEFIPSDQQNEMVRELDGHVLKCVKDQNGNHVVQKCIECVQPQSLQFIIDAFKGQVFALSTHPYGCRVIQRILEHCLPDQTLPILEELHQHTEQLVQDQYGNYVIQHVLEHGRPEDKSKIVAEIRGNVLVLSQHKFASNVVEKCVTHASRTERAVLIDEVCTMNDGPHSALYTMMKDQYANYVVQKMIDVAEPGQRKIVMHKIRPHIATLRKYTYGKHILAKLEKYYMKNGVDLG
How it was run: as §1

PUM1 PUF domain R6-AYE = target: T1, PUM1 PUF domain R6-AYE (Homo sapiens, UniProt Q14671 828-1176, N1043A;Q1047E)
T1 sequence: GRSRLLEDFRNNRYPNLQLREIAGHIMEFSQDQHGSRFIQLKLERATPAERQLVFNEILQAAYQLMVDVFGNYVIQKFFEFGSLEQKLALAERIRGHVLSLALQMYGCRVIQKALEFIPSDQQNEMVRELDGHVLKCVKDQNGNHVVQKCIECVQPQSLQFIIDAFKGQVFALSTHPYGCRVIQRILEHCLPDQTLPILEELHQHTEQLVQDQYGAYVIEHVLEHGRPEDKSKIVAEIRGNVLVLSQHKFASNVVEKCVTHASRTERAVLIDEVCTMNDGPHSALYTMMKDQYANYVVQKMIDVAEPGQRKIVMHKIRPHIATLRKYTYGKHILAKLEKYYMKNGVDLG
How it was run: as §1

PUM1 PUF domain R4-NYP = PUM1 PUF domain R4-NYP (Homo sapiens, UniProt Q14671 828-1176, H972Y;Q975P)
How it was run: as §1

PUM1 PUF domain R8-NWG = PUM1 PUF domain R8-NWG (Homo sapiens, UniProt Q14671 828-1176, Y1123W;Q1126G)
How it was run: as §1

PUM1 PUF domain R3-VHP = PUM1 PUF domain R3-VHP (Homo sapiens, UniProt Q14671 828-1176, C935V;R936H;Q939P)
How it was run: as §1

PUM1 PUF domain R6-GWK = target: T2, PUM1 PUF domain R6-GWK (Homo sapiens, UniProt Q14671 828-1176, N1043G;Y1044W;Q1047K)
T2 sequence: T1 sequence with A216G, Y217W, E220K
How it was run: as §1

PUM1 PUF domain R4-MPS = PUM1 PUF domain R4-MPS (Homo sapiens, UniProt Q14671 828-1176, N971M;H972P;Q975S)
How it was run: as §1

PUM1 PUF domain R6-NWI = target: T3, PUM1 PUF domain R6-NWI (Homo sapiens, UniProt Q14671 828-1176, Y1044W;Q1047I)
T3 sequence: T1 sequence with A216N, Y217W, E220I
How it was run: as §1

PUM1 PUF domain R3-RAM = PUM1 PUF domain R3-RAM (Homo sapiens, UniProt Q14671 828-1176, C935R;R936A;Q939M)
How it was run: as §1

PUM1 PUF domain R5-LLR = PUM1 PUF domain R5-LLR (Homo sapiens, UniProt Q14671 828-1176, C1007L;R1008L;Q1011R)
How it was run: as §1

PUM1 PUF domain R8-RYM = PUM1 PUF domain R8-RYM (Homo sapiens, UniProt Q14671 828-1176, N1122R;Q1126M)
How it was run: as §1

PUM1 PUF domain R7-TVR = PUM1 PUF domain R7-TVR (Homo sapiens, UniProt Q14671 828-1176, S1079T;N1080V;E1083R)
How it was run: as §1

In the case of “GGCUAGAACUAGUGGAUCCCCCGGCGCCCGGCGGCUCGAGCCCGGGUAAGUCUAAAUAGUCUGCAUGCCGCCGGGCGCCAUGCCUGCAGGUCGACUCUAGAAAACAUG”, the binding signal (PUM1 PUF domain R7-RHP) is reported as 4.29 log2 enrichment (interaction score) and the binding signal (PUM1 PUF domain R7-EPS) is reported as 1.4 log2 enrichment (interaction score).
In the case of “GGCUAGAACUAGUGGAUCCCCCGGCGCCCGGCGGCUCGAGCCCGGGUAAGUGUAAAGAGUCUGCAUGCCGCCGGGCGCCAUGCCUGCAGGUCGACUCUAGAAAACAUG”, the binding signal (PUM1 PUF domain R2-LWE) is reported as 6.63 log2 enrichment (interaction score).
With “GGCUAGAACUAGUGGAUCCCCCGGCGCCCGGCGGCUCGAGCCCGGGUAAGUGUAAGUAGUCUGCAUGCCGCCGGGCGCCAUGCCUGCAGGUCGACUCUAGAAAACAUG” the binding signal (PUM1 PUF domain R3-SRV) was 1.79 log2 enrichment (interaction score) and the binding signal (PUM1 PUF domain R3-GND) was 3.15 log2 enrichment (interaction score).
“GGCUAGAACUAGUGGAUCCCCCGGCGCCCGGCGGCUCGAGCCCGGGUAAGUGUCAAUAGUCUGCAUGCCGCCGGGCGCCAUGCCUGCAGGUCGACUCUAGAAAACAUG” was tested, and the binding signal (PUM1 PUF domain R5-FRI) was 2.41 log2 enrichment (interaction score), the binding signal (PUM1 PUF domain R5-RQP) was 4.91 log2 enrichment (interaction score) and the binding signal (PUM1 PUF domain R5-KSS) was 3.4 log2 enrichment (interaction score).
With “GGCUAGAACUAGUGGAUCCCCCGGCGCCCGGCGGCUCGAGCCCGGGUAAGUGUAAAUCGUCUGCAUGCCGCCGGGCGCCAUGCCUGCAGGUCGACUCUAGAAAACAUG” the binding signal (PUM1 PUF domain R1-KVV) was 5.35 log2 enrichment (interaction score).
With “GGCUAGAACUAGUGGAUCCCCCGGCGCCCGGCGGCUCGAGCCCGGGUAAGUGGAAAUAGUCUGCAUGCCGCCGGGCGCCAUGCCUGCAGGUCGACUCUAGAAAACAUG” the binding signal (PUM1 PUF domain R6-AYE) was 3.94 log2 enrichment (interaction score).
With “GGCUAGAACUAGUGGAUCCCCCGGCGCCCGGCGGCUCGAGCCCGGGUAAGUGUAUAUAGUCUGCAUGCCGCCGGGCGCCAUGCCUGCAGGUCGACUCUAGAAAACAUG” the binding signal (PUM1 PUF domain R4-NYP) was 2.54 log2 enrichment (interaction score).
With “GGCUAGAACUAGUGGAUCCCCCGGCGCCCGGCGGCUCGAGCCCGGGUAAGUGUAAAUAGUCUGCAUGCCGCCGGGCGCCAUGCCUGCAGGUCGACUCUAGAAAACAUG” the binding signal (PUM1 PUF domain R5-FRI) was 1.55 log2 enrichment (interaction score), the binding signal (PUM1 PUF domain R8-NWG) was 3.93 log2 enrichment (interaction score) and the binding signal (PUM1 PUF domain R3-VHP) was 3.02 log2 enrichment (interaction score). For the same sequence, the binding signal (PUM1 PUF domain R2-LWE) was 4.67 log2 enrichment (interaction score), the binding signal (PUM1 PUF domain R3-SRV) was 3.25 log2 enrichment (interaction score) and the binding signal (PUM1 PUF domain R5-RQP) was 2.21 log2 enrichment (interaction score). The binding signal (PUM1 PUF domain R6-GWK) was 7.25 log2 enrichment (interaction score) and the binding signal (PUM1 PUF domain R4-MPS) was 4.59 log2 enrichment (interaction score).
For “GGCUAGAACUAGUGGAUCCCCCGGCGCCCGGCGGCUCGAGCCCGGGUAAGUGAAAAUAGUCUGCAUGCCGCCGGGCGCCAUGCCUGCAGGUCGACUCUAGAAAACAUG”, the binding signal (PUM1 PUF domain R6-AYE) was 6.06 log2 enrichment (interaction score) and the binding signal (PUM1 PUF domain R6-NWI) was 3.09 log2 enrichment (interaction score).
For “GGCUAGAACUAGUGGAUCCCCCGGCGCCCGGCGGCUCGAGCCCGGGUAAGUGUAAUUAGUCUGCAUGCCGCCGGGCGCCAUGCCUGCAGGUCGACUCUAGAAAACAUG”, the binding signal (PUM1 PUF domain R3-SRV) was 2.15 log2 enrichment (interaction score) and the binding signal (PUM1 PUF domain R3-RAM) was 2.45 log2 enrichment (interaction score).
“GGCUAGAACUAGUGGAUCCCCCGGCGCCCGGCGGCUCGAGCCCGGGUAAGUGUAAAUGGUCUGCAUGCCGCCGGGCGCCAUGCCUGCAGGUCGACUCUAGAAAACAUG” was tested, and the binding signal (PUM1 PUF domain R1-KVV) was 1.3 log2 enrichment (interaction score).
With “GGCUAGAACUAGUGGAUCCCCCGGCGCCCGGCGGCUCGAGCCCGGGUAAGUGUUAAUAGUCUGCAUGCCGCCGGGCGCCAUGCCUGCAGGUCGACUCUAGAAAACAUG” the binding signal (PUM1 PUF domain R5-FRI) was 1.47 log2 enrichment (interaction score) and the binding signal (PUM1 PUF domain R5-LLR) was 2.92 log2 enrichment (interaction score).
With “GGCUAGAACUAGUGGAUCCCCCGGCGCCCGGCGGCUCGAGCCCGGGUAAGUGUAAAUUGUCUGCAUGCCGCCGGGCGCCAUGCCUGCAGGUCGACUCUAGAAAACAUG” the binding signal (PUM1 PUF domain R1-KVV) was 5.82 log2 enrichment (interaction score).
In the case of “GGCUAGAACUAGUGGAUCCCCCGGCGCCCGGCGGCUCGAGCCCGGGUAAGCGUAAAUAGUCUGCAUGCCGCCGGGCGCCAUGCCUGCAGGUCGACUCUAGAAAACAUG”, the binding signal (PUM1 PUF domain R8-RYM) is reported as 4.93 log2 enrichment (interaction score).
With “GGCUAGAACUAGUGGAUCCCCCGGCGCCCGGCGGCUCGAGCCCGGGUAAGUGUACAUAGUCUGCAUGCCGCCGGGCGCCAUGCCUGCAGGUCGACUCUAGAAAACAUG” the binding signal (PUM1 PUF domain R4-NYP) was 2.11 log2 enrichment (interaction score) and the binding signal (PUM1 PUF domain R4-MPS) was 2.38 log2 enrichment (interaction score).
“GGCUAGAACUAGUGGAUCCCCCGGCGCCCGGCGGCUCGAGCCCGGGUAAGUGUAAAAAGUCUGCAUGCCGCCGGGCGCCAUGCCUGCAGGUCGACUCUAGAAAACAUG” was tested, and the binding signal (PUM1 PUF domain R2-LWE) was 7.67 log2 enrichment (interaction score).
For “GGCUAGAACUAGUGGAUCCCCCGGCGCCCGGCGGCUCGAGCCCGGGUAAGUUUAAAUAGUCUGCAUGCCGCCGGGCGCCAUGCCUGCAGGUCGACUCUAGAAAACAUG”, the binding signal (PUM1 PUF domain R7-EPS) was 5.7 log2 enrichment (interaction score) and the binding signal (PUM1 PUF domain R7-TVR) was 4.91 log2 enrichment (interaction score).
